Test results: PubChem BioAssay (NCATS)
Unmarked numbers belong to inactive results. Inconclusive results are not listed. A call without a number means that no potency is given here. Active and inactive are the calls of the source. Calls follow the shape of the dose curve; as a rule, active = well fitted curve in the direction sought with a large enough effect; inconclusive = small, poorly fitted or top-dose-only effect, or another doubt; inactive = no such curve, though single readings can be large; an effect the other way counts as inactive or inconclusive. Numbered stars: 1 amine (or outer) side, 2 acyl side, 3 side chain; on linkers, the order of the positions; unused ones are H or OH. Bridge positions count the residues as written; N and C are the ends. Square brackets hold non-standard residues; d marks the D form. Peptide text beside a SMILES is read from it. I, II: the chains in the order shown. Actinocin(9to1) = Cc1c2oc3c(C)ccc(C(=O)[*:1])c3nc-2c(C(=O)[*:2])c(N)c1=O; NMeV = CN[C@H](C(=O)O)C(C)C; Sar = CNCC(=O)O

How the values were obtained:
[1] = target: Glutathione peroxidase 1 (Homo sapiens) (UniProt P07203); experiment: Primary qHTS Assay for Inhibitors of Recombinant Selenoprotein Glutathione Peroxidase 1 (GPX1) (AID 1845191); also: nearly all actives have a fitted effect of over 65% in size; also: potency is read from the fitted curve at half-maximal effect
Sequence of Glutathione peroxidase 1 (Homo sapiens) (P07203 whole entry, looked up): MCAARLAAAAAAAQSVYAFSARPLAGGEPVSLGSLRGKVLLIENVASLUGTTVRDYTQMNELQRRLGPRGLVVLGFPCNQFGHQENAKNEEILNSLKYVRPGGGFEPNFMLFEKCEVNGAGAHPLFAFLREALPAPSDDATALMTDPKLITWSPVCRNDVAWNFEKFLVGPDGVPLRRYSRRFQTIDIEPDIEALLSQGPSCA
Method in brief: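 GR-coupled assay: compounds preincubated 30 min at room temperature with GPX1, then reaction started with CHP; final 10 nM GPX1, 1 mM GSH, 0.5 mM CHP, 0.5 mM NADPH, 100 nM GR, 0.01% BSA, pH 7.5 Tris buffer. NADPH fluorescence (340/450 nm) read at 0 and 15 min.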

[2] = target: Phospholipid hydroperoxide glutathione peroxidase GPX4 (Homo sapiens) (UniProt P36969); experiment: Primary qHTS Assay for Inhibitors of Recombinant Selenoprotein Glutathione Peroxidase 4 (GPX4) (AID 1845192); also: nearly all actives have a fitted effect of over 65% in size; also: potency is read from the fitted curve at half-maximal effect
Sequence of Phospholipid hydroperoxide glutathione peroxidase GPX4 (Homo sapiens) (P36969 whole entry, looked up): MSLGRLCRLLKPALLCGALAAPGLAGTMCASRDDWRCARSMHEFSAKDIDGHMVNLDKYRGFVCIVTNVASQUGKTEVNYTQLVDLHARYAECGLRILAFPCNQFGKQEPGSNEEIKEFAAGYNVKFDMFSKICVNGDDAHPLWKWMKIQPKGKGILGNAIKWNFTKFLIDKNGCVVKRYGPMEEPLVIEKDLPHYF
Method in brief: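 GR-coupled assay: recombinant GPX4 preincubated 30 min with compound at room temperature; final 200 nM GPX4, 1 mM GSH, 0.5 mM cumene hydroperoxide, 0.5 mM NADPH, 100 nM GR, 0.01% BSA, pH 7.5 Tris. NADPH fluorescence (340/450 nm) read at 0 and 15 min.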

[3] = target: Luciferin 4-monooxygenase (Photinus pyralis) (UniProt P08659); experiment: Primary firefly luciferase (FLuc) qHTS assay for identification of artifact compounds. (AID 1845220); settings: outcome: dose series up to 54.1 µM; also: nearly all actives have a fitted effect of over 60% in size
Method in brief: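 Enzymatic FLuc inhibition assay: compounds pre-exposed to luciferin/ATP (10 uM each) for 15 min, then purified P. pyralis enzyme at 10 nM added. Read-out: luminescence at 5 min.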

[4] = Primary fluorescence-based thiol-reactive (MSTI) qHTS assay for identification of artifact compounds. (AID 1845221);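 also: series mostly up to about 54 µM; thiol-reactive compounds lower the probe fluorescence signal; nearly all actives have a fitted effect of over 65% in size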
Method in brief: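 Probe: MSTI 4 uM, PBS pH 7.4, 2% DMSO. Incubation 1 h, RT, light-protected. Readout fluorescence 525/598 nm.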

[5] = system: Nanoluciferase (engineered Oplophorus gracilirostris luciferase); experiment: Primary Nanoluciferase (NLuc) qHTS assay for identification of artifact compounds. (AID 1845222);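 also: NLuc secreted into diluted conditioned medium of S16 cells; series mostly up to about 54 µM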
Method in brief: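 S16 cell supernatant NLuc, 1:55; cpds qHTS; 15 min RT dark; Nano-Glo substrate 1:100, 5 min; luminescence; Hill fit of % inhibition.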

[6] = Primary redox qHTS assay for identification of artifact compounds. (AID 1845223)
Method in brief: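 Amplex Red (25 uM) and HRP (250 mU/mL) in HBSS, with compounds for 15 min, then 250 uM DTT for 30 min, room temperature, dark. Fluorescence 525/598 nm read; normalized to DMSO and 10 uM DA3003; Hill fit.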

**Q.** Which results are given for `CC(C)COC(=O)OCN1C(=O)CN(CCN2CC(=O)N(COC(=O)OCC(C)C)C(=O)C2)CC1=O`?
**A.** Potency [1]: inactive; Potency [2]: inactive

**Q.** What does the source list for `Cc1c2oc3c(C)ccc(C(=O)N[C@@H]4C(=O)N[C@H](C(C)C)C(=O)N5CCC[C@H]5C(=O)N(C)CC(=O)N(C)[C@@H](C(C)C)C(=O)O[C@@H]4C)c3nc-2c(C(=O)N[C@@H]2C(=O)N[C@H](C(C)C)C(=O)N3CCC[C@H]3C(=O)N(C)CC(=O)N(C)[C@@H](C(C)C)C(=O)O[C@@H]2C)c(N)c1=O` (I: T[dV]P[Sar][NMeV] / II: T[dV]P[Sar][NMeV]; ester I:1-I:C, II:1-II:C; linker I:N-II:N via Actinocin(9to1))?
**A.** Potency [1]: inactive; Potency [2]: inactive

**Q.** For `C#C[C@]1(O)CC[C@H]2[C@@H]3CCC4=CC(=O)CC[C@@H]4[C@H]3CC[C@@]21C`, which Potency [1] is on record?
**A.** inactive

**Q.** And the Potency [2]?
**A.** inactive

**Q.** What does the source list for `C=C(CC)C(=O)c1ccc(OCC(=O)O)c(Cl)c1Cl`?
**A.** Potency [1]: inactive; Potency [2]: inactive

**Q.** For `Cc1c(N(C)CS(=O)(=O)O)c(=O)n(-c2ccccc2)n1C`, which Potency [1] is on record?
**A.** 3.21 µM (active)

**Q.** What about the Potency [2] of the same molecule?
**A.** 2 µM (active)

**Q.** For `Cc1nc2n(c(=O)c1CCN1CCC(c3noc4cc(F)ccc34)CC1)CCC[C@H]2O`, which Potency [1] is on record?
**A.** inactive

**Q.** And the Potency [2]?
**A.** inactive

**Q.** And the outcome [3]?
**A.** inactive

**Q.** What about the Potency [4] of the same molecule?
**A.** inactive

**Q.** What about the Potency [5] of the same molecule?
**A.** inactive

**Q.** And the outcome [6]?
**A.** inactive

**Q.** For `C[C@H](O)C(=O)Nc1c(I)c(C(=O)NC(CO)CO)c(I)c(C(=O)NC(CO)CO)c1I`, which Potency [1] is on record?
**A.** inactive

**Q.** What about the Potency [2] of the same molecule?
**A.** inactive

**Q.** With `CCCCS(=O)(=O)N[C@@H](Cc1ccc(OCCCCC2CCNCC2)cc1)C(=O)O` as the molecule, how does the Potency [1] read?
**A.** inactive

**Q.** And the Potency [2]?
**A.** inactive

**Q.** And the outcome [3]?
**A.** inactive

**Q.** What about the Potency [4] of the same molecule?
**A.** inactive

**Q.** What about the Potency [5] of the same molecule?
**A.** inactive

**Q.** What about the outcome [6] of the same molecule?
**A.** inactive

**Q.** What does the source list for `CC(=O)CC(c1ccc([N+](=O)[O-])cc1)c1c(O)c2ccccc2oc1=O` (stereo not given)?
**A.** Potency [1]: inactive; Potency [2]: inactive

**Q.** Which results are given for `CC(=O)Oc1ccc(C(=C2CCCCC2)c2ccc(OC(C)=O)cc2)cc1`?
**A.** Potency [1]: inactive; Potency [2]: inactive

**Q.** Which results are given for `CN1CCC[C@@H]1c1cccnc1`?
**A.** Potency [1]: inactive; Potency [2]: inactive

**Q.** Which results are given for `COC(=O)[C@H]1[C@H]2C[C@H]3c4[nH]c5ccccc5c4CCN3C[C@H]2CC[C@@H]1O`?
**A.** Potency [1]: inactive; Potency [2]: inactive

**Q.** Which results are given for `CCOc1ccc(Cc2nccc3cc(OCC)c(OCC)cc23)cc1OCC`?
**A.** Potency [1]: inactive; Potency [2]: inactive

**Q.** With `CC(=O)OCC(=O)[C@@]1(O)[C@H](C)C[C@H]2[C@@H]3CCC4=CC(=O)C=C[C@]4(C)[C@@]3(F)[C@@H](O)C[C@@]21C` as the molecule, how does the Potency [1] read?
**A.** inactive

**Q.** What about the Potency [2] of the same molecule?
**A.** inactive

**Q.** And the outcome [3]?
**A.** inactive

**Q.** And the Potency [4]?
**A.** inactive

**Q.** What about the Potency [5] of the same molecule?
**A.** inactive

**Q.** Which Potency [1] does the source give for `CCCCCCCCCCCCCCCCCC(=O)OCC(O)CO` (stereo not given) here?
**A.** inactive

**Q.** And the Potency [2]?
**A.** inactive

**Q.** For `CC(C)(CO)[C@@H](O)C(=O)NCCCO`, which Potency [1] is on record?
**A.** inactive

**Q.** And the Potency [2]?
**A.** inactive

**Q.** With `CC(=O)[C@H]1CC[C@H]2[C@@H]3C[C@H](C)C4=CC(=O)CC[C@]4(C)[C@H]3[C@@H](O)C[C@]12C` as the molecule, how does the Potency [1] read?
**A.** inactive

**Q.** And the Potency [2]?
**A.** inactive

**Q.** Which Potency [1] does the source give for `Cc1cc(O)c(C(C)C)cc1Cl` here?
**A.** inactive

**Q.** What about the Potency [2] of the same molecule?
**A.** inactive

**Q.** With `COC1=CC(=O)C[C@@H](C)[C@]12Oc1c(Cl)c(OC)cc(OC)c1C2=O` as the molecule, how does the Potency [1] read?
**A.** inactive

**Q.** What about the Potency [2] of the same molecule?
**A.** inactive

**Q.** For `CCCN1CCCC[C@H]1C(=O)Nc1c(C)cccc1C`, which Potency [1] is on record?
**A.** inactive

**Q.** What about the Potency [2] of the same molecule?
**A.** inactive

**Q.** With `CCCC(=O)Nc1ccc(OCC(O)CNC(C)C)c(C(C)=O)c1` (stereo not given) as the molecule, how does the Potency [1] read?
**A.** inactive

**Q.** What about the Potency [2] of the same molecule?
**A.** inactive

**Q.** For `CCOC(=O)/C=C(C)/C=C/C=C(C)/C=C/c1c(C)cc(OC)c(C)c1C`, which Potency [1] is on record?
**A.** inactive

**Q.** What about the Potency [2] of the same molecule?
**A.** inactive
